Compound activity (PubChem BioAssay)
Sampled rows, rich in hits. Any-hit rate of the full collection: about 1.8%.
GLP-1R agonist: agonists of human GLP-1 receptor; P43220; HEK293 GLP-1R CRE-luciferase, luminescence, 4-6 h; cells express a hypersensitive GLP-1R form; Potency, µM (titrated, usually from 45.6 µM), inactives show top-dose activation, hits mostly activators; 0.007% of 380,000 active; also: % of control where 0% means no effect
Target sequence (P43220 whole entry, looked up): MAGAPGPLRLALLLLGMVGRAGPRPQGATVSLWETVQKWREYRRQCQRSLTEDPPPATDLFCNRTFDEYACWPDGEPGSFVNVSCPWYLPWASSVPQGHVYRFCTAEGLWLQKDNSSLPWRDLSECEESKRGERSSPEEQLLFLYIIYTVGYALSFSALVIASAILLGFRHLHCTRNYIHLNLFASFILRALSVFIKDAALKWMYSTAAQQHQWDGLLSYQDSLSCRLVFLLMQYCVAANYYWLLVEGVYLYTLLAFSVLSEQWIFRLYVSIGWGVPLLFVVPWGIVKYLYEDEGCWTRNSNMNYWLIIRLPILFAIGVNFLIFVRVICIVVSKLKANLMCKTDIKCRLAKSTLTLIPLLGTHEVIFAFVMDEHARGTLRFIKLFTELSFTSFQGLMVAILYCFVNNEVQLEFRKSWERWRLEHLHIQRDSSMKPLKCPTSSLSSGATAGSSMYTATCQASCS
GLP1R inv ag: GLP-1 receptor (human) inverse agonism | Potency, µM (titrated, usually from 38.3 µM), for inactives: at the highest dose activity change, negative = inhibition, actives largely listed as inhibitors | HEK293 GLP-1R CRE-luciferase, luminescence, 24 h; GLP-1R form is constitutively active | 1.6% of 410,000 active | AID 624417 | P43220; also: % is scaled to controls: 0 for no effect and ±100 for the full control effect; nearly all actives have a fitted effect of over 55% in size
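Inverse agonism was detected as reduced cAMP-driven luciferase luminescence after 24 h compound treatment. The cells were HEK293 clones expressing constitutively active human GLP-1R with the reporter. Reporter-only and GPR119 cell lines served as counterscreen controls.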
Tb PGK inh: T. brucei PGK inhibition | P07378 | PGK/GAPDH coupled, Kinase-Glo luminescence, 60 min | Potency, µM (series often up to 57.5 µM), for the others: at the highest dose activity change, negative = inhibition, hits mostly inhibitors | 0.043% of 380,000 active; also: % is scaled to controls: 0 for no effect and ±100 for the full control effect; nearly all actives have a fitted effect of over 60% in size
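Luminescent ATP detection (Kinase-Glo Plus) follows a 60-minute room-temperature incubation, with wells lacking PGK as controls. Buffer: 100 mM TEA (pH 7.6), 5 mM MgCl2, 0.01% Tween-20. Coupling enzyme GAPDH (100 nM final) supplies unstable 1,3-BPG in-well.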
Pin1 inh: blocks the human prolyl isomerase Pin1. Q13526. Pin1 FP peptide displacement, HiFluor488, 10 min. Potency, µM (titrated, usually from 115 µM), inactives show top-dose activity, negative = inhibition, usual class: inhibitors. 0.009% of 390,000 active. AID 504891; active = well fitted inhibition curve with a large enough effect in the polarisation, with a control signal flat, not every such curve was filed as active; inconclusive = small, poorly fitted or top-dose-only effect, or effect the other way, or a change in a side signal; inactive = no such curve, though single readings can be large or run the other way; the % refers to the polarisation; also: % is scaled to controls: 0 for no effect and ±100 for the full control effect
Target sequence (Q13526 whole entry, looked up): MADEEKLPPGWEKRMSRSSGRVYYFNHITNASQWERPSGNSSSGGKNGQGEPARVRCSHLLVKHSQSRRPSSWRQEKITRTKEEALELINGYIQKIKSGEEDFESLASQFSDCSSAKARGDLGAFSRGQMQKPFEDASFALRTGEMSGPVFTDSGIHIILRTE
HEK293 tox: cytotoxicity in counter-screen for GLP-1R inverse agonists. 0.13% of 410,000 active. Potency, µM (titrated, usually from 38.3 µM), for the others: at the highest dose activity change, negative = inhibition, most hits filed as inhibitors. HEK293 cAMP-luciferase reporter cells, luminescence, 24 h. AID 624418;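 also: loss of luciferase light is scored as toxicity; % is scaled to controls: 0 for no effect and ±100 for the full control effect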
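Compound-treated cells are incubated 24 hr at 37 deg C under 5% CO2 after a 12 hour attachment period, then luciferase detection reagent is added and luminescence is measured following 12 min at room temperature; lowered signal indicates toxicity.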
Tb PFK inh-1: blocks T. brucei phosphofructokinase; O15648; T. brucei PFK, ADP-Glo luminescence; Potency, µM (doses to about 57.5 µM), for the others: at the top dose activity, negative = inhibition, most hits filed as inhibitors; 0.17% of 330,000 active; AID 485367;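 also: 0% = uninhibited 1x PFK enzyme wells and -100% = no-enzyme wells; nearly all actives have a fitted effect of over 60% in size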
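Compounds were pin-transferred as a titration series up to 57 uM into substrate buffer (0.5 mM F6P, 0.1 mM ATP, pH 8.0), then 1.25 nM PFK was added and reactions ran 45 min before ADP-Glo detection.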
Tb PFK KinaseGlo: Tb phosphofructokinase inhibition, orthogonal luminescence. Potency, µM (top dose mostly 57.5 µM), inactives show top-dose inhibition. shares compounds with Tb PFK inh-1. AID 504636. 47% of 1,100 active. Tb PFK enzyme, ATP depletion, Kinase-Glo Plus luminescence; calls by dose curve; also: nearly all actives have a fitted effect of over 60% in size
Tb PFK inh-2: validation of T. brucei phosphofructokinase inhibitors. shares compounds with Tb PFK inh-1. purified T. brucei PFK, ADP-Glo luminescence, 45 min. Potency, µM (top dose mostly 57.5 µM), for inactives: at the top dose activity change, negative = inhibition, most hits filed as inhibitors. 41% of 1,100 active. AID 504637;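 also: plate controls were full PFK enzyme control for no effect and no enzyme control for full effect; nearly all actives have a fitted effect of over 60% in size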
* = called active by the depositor; [ ] = dose if it differs, or a comment. Unless noted, calls follow the shape of the dose curve; as a rule, active = well fitted curve in the direction sought with a large enough effect; inconclusive = small, poorly fitted or top-dose-only effect, or another doubt; inactive = no such curve, though single readings can be large; an effect the other way counts as inactive or inconclusive. Potency is read from the fitted curve at half-maximal effect.

Screening OCCNC(=S)Nc1ccc(Cl)c(Cl)c1 returned GLP-1R agonist -19%, GLP1R inv ag -13%, Tb PGK inh -9%, Pin1 inh 3%, HEK293 tox 9%, Tb PFK inh-1 inconclusive, Tb PFK KinaseGlo inconclusive and Tb PFK inh-2 inconclusive.
`Fc1cccc(-c2csc(-c3ccno3)n2)c1` gave GLP-1R agonist 14%, GLP1R inv ag 18%, Tb PGK inh inactive, Pin1 inh -1%, HEK293 tox -3%, Tb PFK inh-1 inconclusive, Tb PFK KinaseGlo inconclusive and Tb PFK inh-2 inconclusive.
Screening CCn1cc2nc(SCc3cccc(C(F)(F)F)c3)n(Cc3ccc(OC)cc3)c(=O)c2n1 returned GLP1R inv ag inconclusive, Tb PGK inh -6%, Pin1 inh inconclusive and HEK293 tox -6%.
`CCN(CC)CCOC(=O)c1ccc(N=Cc2c(O)[nH]c(=O)[nH]c2=O)cc1` gave GLP-1R agonist -8%, GLP1R inv ag 3%, Tb PGK inh -6%, Pin1 inh inconclusive, HEK293 tox -11% and Tb PFK inh-1 -3%.
COc1ccc(-c2ccc(/C=C3/C(=N)N4C(C)=CSC4=NC3=O)o2)c([N+](=O)[O-])c1 was read as GLP-1R agonist -32%, GLP1R inv ag inconclusive, Tb PGK inh -7%, Pin1 inh 95%, HEK293 tox inconclusive and Tb PFK inh-1 2%.
For Nc1ccn(Cc2cccc(Cl)c2)n1 the results were GLP-1R agonist 7%, GLP1R inv ag 16%, Tb PGK inh 8%, Pin1 inh 2%, HEK293 tox 14%, Tb PFK inh-1 27µM*, Tb PFK KinaseGlo 19µM* and Tb PFK inh-2 inconclusive.
O=c1[nH]c(=S)n(Cc2ccco2)c(O)c1C=NCc1cccs1 was read as GLP-1R agonist -1%, GLP1R inv ag 4%, Tb PGK inh -3%, Pin1 inh inconclusive, HEK293 tox 17%, Tb PFK inh-1 inconclusive, Tb PFK KinaseGlo inconclusive and Tb PFK inh-2 -13%.
`C[C@@H]1O[C@@H](O[C@@H]2[C@@H](O)[C@H](OCCc3ccc(O)c(O)c3)O[C@H](CO)[C@H]2OC(=O)/C=C/c2ccc(O)c(O)c2)[C@H](O)[C@H](O)[C@H]1O` gave GLP-1R agonist -3%, GLP1R inv ag 13%, Tb PGK inh 0%, Pin1 inh 2%, HEK293 tox -4%, Tb PFK inh-1 1.7µM*, Tb PFK KinaseGlo 4.8µM* and Tb PFK inh-2 4.8µM*.
`CN1CCN(C(=O)COc2ccc(S(=O)(=O)Nc3ccc(F)cc3)cc2)CC1` gave GLP-1R agonist -1%, GLP1R inv ag inconclusive, Tb PGK inh 3%, Pin1 inh 52%, HEK293 tox -2% and Tb PFK inh-1 0%.
For O=C(NCc1ccc(Cl)cc1)C1CCCN(C(=O)c2cnn(-c3ccc(F)cc3)c2-n2cccc2)C1 (stereo not drawn) the results were GLP1R inv ag inconclusive, Tb PGK inh 1%, Pin1 inh 5% and HEK293 tox -10%.
Screening O=c1cnn(Cc2ccc(Cl)c(Cl)c2)c2ccccc12 returned GLP-1R agonist 15%, GLP1R inv ag inconclusive, Tb PGK inh -3%, Pin1 inh 2%, HEK293 tox inconclusive, Tb PFK inh-1 inconclusive, Tb PFK KinaseGlo 12µM* and Tb PFK inh-2 24µM*.
`CC(C)(C)c1cc(C(=S)N2CCN(CCO)CC2)cc(C(C)(C)C)c1O` gave GLP-1R agonist 7%, GLP1R inv ag 0%, Tb PGK inh -2%, Pin1 inh 4%, HEK293 tox -15%, Tb PFK inh-1 30µM*, Tb PFK KinaseGlo 12µM* and Tb PFK inh-2 24µM*.
O=C(Nc1cnn(Cc2ccc(Cl)c(Cl)c2)c1)c1nc2ncccn2n1 was read as GLP-1R agonist -2%, GLP1R inv ag -18%, Tb PGK inh inactive, Pin1 inh -13%, HEK293 tox -6%, Tb PFK inh-1 5.4µM*, Tb PFK KinaseGlo 2.7µM* and Tb PFK inh-2 5.4µM*.
`CCOc1ccc(CCNC(=O)c2cc3c(-c4cccc(OC)c4)nn(C)c3s2)cc1OCC` gave GLP1R inv ag inconclusive, Tb PGK inh 4%, Pin1 inh 6% and HEK293 tox -26%.
Screening CN(C(=O)Oc1ccc(Cl)c2cccnc12)c1ccccc1 returned GLP-1R agonist -5%, GLP1R inv ag 0%, Tb PGK inh -8%, Pin1 inh -1%, HEK293 tox -2% and Tb PFK inh-1 -5%.
`CCC(=O)NC1=C(Cl)C(=O)C(NC(=O)CC)=C(Cl)C1=O` gave GLP-1R agonist -11%, GLP1R inv ag inconclusive, Tb PGK inh inactive, Pin1 inh -1%, HEK293 tox inconclusive and Tb PFK inh-1 inconclusive.
`Cc1cc(NC(=O)COC(=O)CSCc2ccc(Cl)c(Cl)c2)no1` gave GLP-1R agonist -4%, GLP1R inv ag 3%, Tb PGK inh -5%, Pin1 inh 1%, HEK293 tox 2%, Tb PFK inh-1 inconclusive, Tb PFK KinaseGlo inconclusive and Tb PFK inh-2 inconclusive.
For CN(CC(=O)Nc1cccc(S(=O)(=O)N2CCOCC2)c1)CC(=O)Nc1ccc(Cl)c(C(F)(F)F)c1 the results were GLP-1R agonist -18%, GLP1R inv ag inconclusive, Tb PGK inh -1%, Pin1 inh -1%, HEK293 tox inconclusive and Tb PFK inh-1 -13%.
For Cc1ccc(C)c2nc3sc(C(=O)O)cc3cc12 the results were GLP-1R agonist 5%, GLP1R inv ag 27%, Tb PGK inh 0%, Pin1 inh 3%, HEK293 tox -9%, Tb PFK inh-1 inconclusive, Tb PFK KinaseGlo -23% and Tb PFK inh-2 inconclusive.
For O=C1C=C(c2ccccc2)C(=O)N1Nc1ccccc1 the results were GLP-1R agonist -15%, GLP1R inv ag -15%, Tb PGK inh 6%, Pin1 inh -3%, HEK293 tox inconclusive, Tb PFK inh-1 24µM*, Tb PFK KinaseGlo 21µM* and Tb PFK inh-2 inconclusive.
`NS(=O)(=O)c1ccc(CNC(=S)Nc2ccc(Cl)c(Cl)c2)cc1` gave GLP-1R agonist 9%, GLP1R inv ag inconclusive, Tb PGK inh -13%, Pin1 inh 1%, HEK293 tox -8%, Tb PFK inh-1 inconclusive, Tb PFK KinaseGlo inconclusive and Tb PFK inh-2 inconclusive.
